USP2a block: blocks human ubiquitin-specific protease USP2a | O75604 | USP2 core, Ub-CHOP2 coupled fluorogenic reporter, 485/531 | Potency, µM (highest dose often 38.3 µM), actives largely listed as inhibitors | hit rate 0.01% among 330,000 | AID 463254
Target sequence (O75604 whole entry, looked up): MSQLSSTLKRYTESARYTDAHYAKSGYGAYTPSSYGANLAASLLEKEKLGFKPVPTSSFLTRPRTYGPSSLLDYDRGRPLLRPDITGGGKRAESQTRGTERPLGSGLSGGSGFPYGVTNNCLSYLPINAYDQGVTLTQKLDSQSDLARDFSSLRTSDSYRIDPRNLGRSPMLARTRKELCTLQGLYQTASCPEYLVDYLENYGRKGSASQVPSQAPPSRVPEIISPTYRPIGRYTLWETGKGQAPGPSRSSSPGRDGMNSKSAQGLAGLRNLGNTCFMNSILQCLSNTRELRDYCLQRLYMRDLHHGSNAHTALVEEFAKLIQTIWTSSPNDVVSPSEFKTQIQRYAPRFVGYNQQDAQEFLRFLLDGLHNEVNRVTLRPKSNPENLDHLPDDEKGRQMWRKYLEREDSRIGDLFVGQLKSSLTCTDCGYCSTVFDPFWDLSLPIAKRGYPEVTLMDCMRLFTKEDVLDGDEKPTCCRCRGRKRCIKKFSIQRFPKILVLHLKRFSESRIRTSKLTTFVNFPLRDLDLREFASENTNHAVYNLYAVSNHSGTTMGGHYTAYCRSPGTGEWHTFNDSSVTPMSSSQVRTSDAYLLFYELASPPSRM
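Cell-free coupled assay: 10nM USP2 core preincubated 30min RT with compound in Tris-HCl pH 8.0/CaCl2/CHAPS buffer, then 25nM Ub-CHOP2 and 25nM reporter substrate; fluorescence (Ex 485/Em 531) read after 60min RT, normalized to NEM inhibition, concentration-response curves fitted.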
Eya2 inh: Eya2 (human) phosphatase inhibition | O00167 | recombinant Eya2, OMFP fluorescence dephosphorylation (OMFP is methylfluorescein phosphate) | Potency, µM (doses to about 76.9 µM), usual class: inhibitors | hit rate 0.006% among 330,000 | AID 488837
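Eya2 (0.2 uM) preincubated 10 min at ambient with compound, then OMFP substrate added at 50 uM; 10 min reaction in 50 mM HEPES pH 7.5, 50 mM NaCl, 5 uM MgCl2, 0.05% BSA, 1 mM DTT. Fluorescence read at Ex 485/Em 525 nm.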
12-LOX inh: blocks human arachidonate 12S-lipoxygenase; P18054; purified 12hLO, xylenol orange hydroperoxide absorbance; Potency, µM (titrated, usually from 108 µM), usual class: inhibitors; hit rate 1.1% among 580,000; AID 1671190
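Purified human 12hLO at 150 nM in 25 mM Hepes, 0.01% Triton X-100, pH 7.0, preincubated 15 min at room temperature with compound. Reaction started with 40 uM arachidonic acid, 30 min at room temperature. Hydroperoxide measured by Fe-xylenol orange, 573/405 nm absorbance ratio.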
PTAP TSG101 blk: blocks PTAP/TSG101 interaction to inhibit HIV-1 budding; Q99816; Fluorescence polarization, FITC-PTAP peptide / Tsg101 binding; 340,000 tested, under 10 active; Potency, µM (top dose mostly 115 µM), most hits filed as inhibitors; active = well fitted inhibition curve with a large enough effect in the main read-out, with a control signal flat, not every such curve was filed as active; inconclusive = small, poorly fitted or top-dose-only effect, or effect the other way, or a change in a side signal; inactive = no such curve, though single readings can be large or run the other way
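Tsg101 binding domain (10 uM final) was mixed with compound and a FITC-labeled PTAP peptide (50 nM final) in HEPES pH 7.5 buffer with NaCl, Tween 20, EDTA and TCEP; fluorescence polarization was read after 20 min at r.t.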
Of the large screens only hits and unclear results are named; the others gave an inactive call; ! = not active in a repeat. Rows were chosen to be rich in hits. Some 1.1% of all compounds tested hit in one or more screens of this group. Unless noted, calls come from the whole dose curve; as a rule, active = well fitted curve in the direction sought with a large enough effect; inconclusive = small, poorly fitted or top-dose-only effect, or another doubt; inactive = no such curve, though single readings can be large; an effect the other way counts as inactive or inconclusive.

COc1ccc(C2CC(=O)Oc3cc(C)c(Cl)cc32)cc1 (stereo unspecified)	12-LOX inh inconclusive
COC(=O)c1ccc(C(=O)NC2CCSc3ccccc32)cc1 (stereo unspecified)	none
Cc1ccc(C(=O)N[C@H]2C[C@@H](c3nc(Cc4ccccc4)no3)N(C)C2)cc1	none (no result: USP2a block, Eya2 inh, PTAP TSG101 blk)
CCCNC(=O)c1ccc2c(=O)n3c(-c4ccc(C)cc4)csc3nc2c1	12-LOX inh 11.2µM
CCOCc1nnc(NC(=O)CSc2ccccc2)s1	12-LOX inh inconclusive
CC1=CCC(=C(C)C)CC1	none (no result: USP2a block, Eya2 inh, PTAP TSG101 blk)
O=C(O)CCNC(=O)c1ccc(N=Nc2ccc(O)c(C(=O)O)c2)cc1	12-LOX inh 34.3µM (no result: USP2a block, Eya2 inh, PTAP TSG101 blk)
O=S(=O)(O)c1cc(O)c(N=Nc2ccc(O)cc2O)c2ccccc12	12-LOX inh 8.9µM (no result: USP2a block, Eya2 inh)
COc1ccc2c(c1)S/C(=C\C(=O)c1ccncc1)N2C	12-LOX inh 45µM
Cc1ccccc1C(=O)NNC(=S)NC(=O)COc1ccccc1	12-LOX inh 3.55µM
COC(=O)C1(NC(=O)c2cc(F)cc(F)c2)CCCCC1	none (no result: USP2a block, Eya2 inh, PTAP TSG101 blk)
O=C(/N=C1\NC(=O)C(F)(C(F)(F)F)S1)NC1CCCCC1 (stereo unspecified)	12-LOX inh 10µM
CCCc1cc(CN(C)c2nc(CCN)nc3sc(C)c(C)c23)[nH]n1	none (no result: USP2a block, Eya2 inh, PTAP TSG101 blk)
Cc1cc(CN(C)c2ccc(-c3nc(COc4ccccc4)no3)cn2)on1	none (no result: USP2a block, Eya2 inh, PTAP TSG101 blk)
CC(C)(C)CCN1CC(Oc2cccc(C(=O)N3CCOCC3)c2)C1	12-LOX inh 22µM (no result: USP2a block, Eya2 inh, PTAP TSG101 blk)
CC(C)(C)Cc1nnc(NC(=O)CSc2ccccc2)s1	12-LOX inh 18µM
Nc1cccc2[nH]ncc12	none (no result: USP2a block, Eya2 inh, PTAP TSG101 blk)
O=C(C[C@@H]1O[C@H](CNC(=O)C2CCCC2)[C@@H](O)[C@H]1O)NC1CC1	none (no result: USP2a block, Eya2 inh, PTAP TSG101 blk)
Cc1ccc(C(=O)NNC(=S)NC(=O)COc2ccccc2)cc1	12-LOX inh inconclusive
CC(=O)C1=C(C)N(Cc2ccc(Br)cc2)C(=S)NC1c1cccc(Br)c1 (stereo unspecified)	12-LOX inh 32µM (no result: USP2a block, Eya2 inh, PTAP TSG101 blk)
COc1ccc(-c2csc(N(CCCN(C)C)C(=O)c3ccccc3C)n2)cc1	Eya2 inh 50.1µM, 12-LOX inh inconclusive
Clc1ccc(/C=N\Nc2ccccc2)cc1	12-LOX inh inconclusive
Cc1ccc(NS(=O)(=O)c2ccc3[nH]c(=O)oc3c2)c(C)c1	12-LOX inh 50µM!
CC(=O)C1=C(C)N(Cc2ccc(Cl)cc2)C(=S)NC1c1cccc(Br)c1 (stereo unspecified)	12-LOX inh 40µM (no result: USP2a block, Eya2 inh, PTAP TSG101 blk)
Cc1ccc(C(=O)NC(=S)Nc2ccc(Oc3ccc(Cl)cc3)cc2)cc1	12-LOX inh 7.94µM
CCCN(CC1CC1)C(=O)c1ccc2c(c1)C(O)CCCCCN2CCOC (stereo unspecified)	none (no result: USP2a block, Eya2 inh, PTAP TSG101 blk)
C#CCN(C[C@H]1[C@H](OC(=O)NCC2CCCCC2)[C@H](OC(=O)NCC2CCCCC2)C[C@H]2C(=O)N(c3ccccc3)C(=O)[C@@H]12)S(=O)(=O)c1ccc(C)cc1	12-LOX inh 45µM (no result: USP2a block, Eya2 inh, PTAP TSG101 blk)
CCCCCCCCCCCCCCCC[N+](C)(C)CCN(Cc1ccc(OC)cc1)c1ncccn1	USP2a block 10µM, Eya2 inh inconclusive, 12-LOX inh inconclusive
CN(C)C1CCN(c2ccc(-c3nc(CCCc4ccccc4)no3)cn2)CC1	none (no result: USP2a block, Eya2 inh, PTAP TSG101 blk)
N#CCN(CC#N)C(=O)Cc1cccs1	12-LOX inh 32µM (no result: USP2a block, Eya2 inh, PTAP TSG101 blk)
CCCC1CCCC(=O)O1 (stereo unspecified)	none (no result: USP2a block, Eya2 inh, PTAP TSG101 blk)
O=C(C1CCCC1)N1CCC(Oc2cccc(F)c2)C1 (stereo unspecified)	none (no result: USP2a block, Eya2 inh, PTAP TSG101 blk)
COC(=O)c1ccc(NN=Nc2ccc(C)cc2)cc1	12-LOX inh 17.8µM
O=C(O)c1ccc(N/N=C/c2cccc(C(F)(F)F)c2)cc1	none
O=C1NC(=S)S/C1=C\c1cc(Cl)cc(Cl)c1O	12-LOX inh 44.7µM (no result: USP2a block, Eya2 inh)
O=C(NNS(=O)(=O)c1ccc(F)cc1)c1sccc1-n1cccc1	none
Cc1ccc(OCC(=O)NNC(=S)NC(=O)COc2ccccc2)cc1	12-LOX inh 11.2µM (no result: USP2a block, Eya2 inh, PTAP TSG101 blk)
NS(=O)(=O)c1ccc(NC(=O)CCN(Cc2cccs2)C2CC2)cc1	none (no result: USP2a block, Eya2 inh, PTAP TSG101 blk)
Cc1ccc(C)c(SCC(=O)OCC(=O)c2ccco2)c1	12-LOX inh 40µM
COC(=O)CC(C)CCC=C(C)C (stereo unspecified)	none (no result: USP2a block, Eya2 inh, PTAP TSG101 blk)
Cc1ccc(NC(=O)C2=Cc3sc4c(c3CS2)CCCC4)cc1C	12-LOX inh 7.08µM (no result: USP2a block, Eya2 inh, PTAP TSG101 blk)
CCCCN1C(=O)C(NC(C)=O)c2cc(Br)ccc21 (stereo unspecified)	none
CN1CCN(c2ncnc3scc(-c4ccccc4Cl)c23)CC1	none
Cc1ccc(NC(=O)CCN=C2NS(=O)(=O)c3ccccc32)cc1Cl	none (no result: USP2a block, Eya2 inh, PTAP TSG101 blk)
c1cncc(-c2cc(NCc3cccs3)ncn2)c1	12-LOX inh 39.8µM (no result: USP2a block, Eya2 inh, PTAP TSG101 blk)
CCOc1ccc2oc(=O)cc(-c3cc4ccccc4o3)c2c1	none (no result: USP2a block, Eya2 inh, PTAP TSG101 blk)
Clc1cccc(C2Nc3cccc4cccc(c34)N2)c1	12-LOX inh 3.55µM
O=C1CSC(c2cn(-c3ccccc3)nc2-c2ccccc2)N1Cc1ccco1 (stereo unspecified)	12-LOX inh 44.7µM

Bioassay records as filed in PubChem.
